Compound activity as filed in PubChem.
Hits are enriched below; roughly 3.3% of the tested compounds scored in any of these assays.
Plk1 PBD FP: Plk1 (human) PBD binding inhibition. P53350. Plk1 PBD phosphopeptide binding, fluorescence polarization. inhibition, %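 (tested at about 20 µM)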. actives 0.13% (n = 97,000); in the data active = inhibition above about 34%, passing the limit was not always enough
ERa coact pot: enhances coactivator binding to human estrogen receptor alpha; TR-FRET ERalpha-LBD/SRC-Cy5 coactivator binding, 2 h; 100 = basal binding, no effect; actives 1.3% (n = 86,000); coactivator binding (% of control), % at 25.6 µM; P03372; in the data active = activity above about 200%;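 note: binding measured in presence of low estradiol as agonist stimulus; 0% = peptide alone without receptor and 100% = receptor with peptide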
PLK1 kinase inh: blocks human PLK1 kinase activity. inhibition, % at 10 µM. P53350. AID 619. recombinant PLK1 kinase, TR-FRET peptide phosphorylation. actives 0.53% (n = 97,000);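 active = inhibition of 50% or more in the single-concentration screen; inactive = inhibition below 50%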;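 note: 0% = DMSO max control and 100% = H-89 dihydrochloride min control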
Smad3 inh: blocks human Smad3 binding to FoxH1 peptide | P84022 | TR-FRET Smad3/Dy647-FoxH1 peptide binding, europium anti-His | inhibition, % at 25 µM | actives 0.29% (n = 88,000);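 active = compounds that reduce the energy-transfer binding signal between the protein and its labelled peptide by more than half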;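 note: 0% = Smad3 plus labelled peptide maximal FRET and 100% = peptide-only background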
Target sequence (P84022 whole entry, looked up): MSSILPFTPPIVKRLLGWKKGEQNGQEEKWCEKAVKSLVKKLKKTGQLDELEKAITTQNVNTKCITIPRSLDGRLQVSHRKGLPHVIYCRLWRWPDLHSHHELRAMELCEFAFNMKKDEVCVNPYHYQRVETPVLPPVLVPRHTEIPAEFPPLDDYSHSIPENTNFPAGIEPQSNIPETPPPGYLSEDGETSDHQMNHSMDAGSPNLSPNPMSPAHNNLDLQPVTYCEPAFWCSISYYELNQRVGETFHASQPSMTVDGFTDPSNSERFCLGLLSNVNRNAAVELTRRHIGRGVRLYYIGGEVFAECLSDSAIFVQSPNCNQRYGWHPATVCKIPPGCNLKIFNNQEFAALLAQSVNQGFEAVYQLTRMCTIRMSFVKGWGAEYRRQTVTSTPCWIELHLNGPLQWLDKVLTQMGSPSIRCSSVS
ERa SRC1 inh: ER-alpha (human) coactivator binding inhibition; actives 1.7% (n = 86,000); inhibition, % at 25.6 µM; P03372; AID 629; TR-FRET ER-alpha LBD / SRC-1 peptide, estradiol-bound; in the data active = inhibition above about 50%;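 note: 0% = receptor plus peptide control and 100% = peptide only without receptor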
ERb coact inh: ER-beta (human) coactivator binding inhibition; TR-FRET ER-beta LBD / SRC1-Cy5 peptide binding; receptor agonist-loaded with 1 µM estradiol; inhibition, % at 25.6 µM; Q92731; actives 1.3% (n = 86,000); AID 633;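 active = compounds whose percent inhibition of the receptor-coactivator binding signal exceeds about 50% in the single-dose screen, limit read from the data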;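 note: 0% = receptor plus peptide wells without compound and 100% = peptide-only wells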
The depositor's hits bear a star; / = no result shown; [ ] = dose if it differs, or a comment.

SMILES	Plk1 PBD FP	ERa coact pot	PLK1 kinase inh	Smad3 inh	ERa SRC1 inh	ERb coact inh
Cc1cc(C)c(S(=O)(=O)NCc2ccc3c(c2)cc(C)n3C)c(C)c1	-6	257*[fluorescence artefact?]	-4	-4	10	12
O=C(O)C1CCCCC1C(=O)NCCCc1ccccc1 (stereo not given)	3	268*	-7	17	-2	3
Cc1cc(C)n(-c2nc3ccccc3c(=O)n2OCCOc2ccccc2)n1	19	33	-8	-7	7	56*[fluorescence artefact?]
COc1ccc(N2CSC3=C(C#N)C(c4cccs4)CC(=O)N3C2)cc1 (stereo not given)	-5	69	-13	10	54*[fluorescence artefact?]	41
CC(C)CN=C(N)N=C(N)N	/	/	/	4	/	/
Cc1c(C)n(C(=O)CSc2nc3ccccc3[nH]2)c2ccccc12	-13	17	-3	0	55*[fluorescence artefact?]	21
Cc1nc(NC2=NCN(CCc3ccccc3)CN2)nc2c(C)cccc12	31	99	25	0	-1	8
CN(C(=O)c1ccc(NC(=O)c2cnccn2)cc1)C1CCCCC1	/	98	/	11	-35	-40
CC(=O)NC1=NN(C(C)=O)C(c2sccc2C)S1 (stereo not given)	4	102	-9	4	-6	-2
COc1ccc(C(C(=O)NC2CCCC2)N(C(=O)c2ccco2)c2ccc3c(c2)OCO3)cc1OC (stereo not given)	6	85	-5	-5	-27	57*
O=C(O)CSc1ccc(N=C=S)cc1	/	/	/	0	/	/
Cn1cnnc1SCC(=O)Nc1ccc2nc(SCc3ccccc3)sc2c1	-33	366*[fluorescence artefact?]	-13	6	-36	10
CC(NC(=O)C(C)(C)C)c1nc2ccccc2n1C (stereo not given)	/	101	/	-3	6	0
COc1ccc(CC(=O)Nc2ccc(-c3nnc(-c4ccccc4)o3)cc2)cc1OC	5	97	-12	-110	70*[fluorescence artefact?]	51*[fluorescence artefact?]
Cc1ccc(-n2nnnc2SCC(=O)Nc2cccc(NC(=O)c3ccco3)c2)cc1C	8	123	-6	6	79*	35
Nc1nc(=O)c2[nH]cnc2n1O	/	/	/	-3	/	/
O=C(c1ccc(CS(=O)(=O)c2ccc(Br)cc2)o1)N1CCCCCC1	3	90	-18	-13	-5	6
CCc1sc(C(=O)Nc2ccsc2C(=O)OC)cc1Br	/	237*	/	9	11	0
CC(=O)O[C@@H]1CC[C@]2(C)C(=C[C@H]([C@@H]3C=C4C[C@@H](OC(C)=O)CC[C@]4(C)C4=C3[C@@H]3C[C@@H]5O[C@@]6(CC[C@H](C)CO6)[C@@H](C)[C@@H]5[C@@]3(C)CC4)C3=C2CC[C@@]2(C)[C@@H]4[C@@H](C)[C@]5(CC[C@H](C)CO5)O[C@@H]4C[C@H]32)C1	/	/	/	-3	/	/
CC(C)=CC(=O)OCC(=O)Nc1ncc(Cl)c(C)c1Cl	16	37	-10	-4	28	31
O=C1Nc2ccc(S(=O)(=O)N3CCCC3)c3cccc1c23	-12	93	-1	2	12	20
Cc1ccc(C)n1-n1c(C)nc2scc(-c3ccccc3)c2c1=O	-11	86	-11	0	-7	3
COc1ccc2cc(CN(CC3COCCO3)S(=O)(=O)c3ccc(Cl)cc3)c(=O)[nH]c2c1 (stereo not given)	-6	234*[fluorescence artefact?]	-16	-212	29	11
Cc1ccccc1Nc1nnc(SCC(=O)NCc2ccco2)s1	-30	51	-11	-4	85*[fluorescence artefact?]	54*
O=C1c2ccccc2C(=O)N1Cc1cc(-c2ccc(Cl)cc2)no1	-3	/	-6	/	/	/
SMILES	Plk1 PBD FP	ERa coact pot	PLK1 kinase inh	Smad3 inh	ERa SRC1 inh	ERb coact inh
Cc1cc(C(=O)Nc2ccc(N3CCOCC3)cc2)c2ccccc2n1	-16	113	0	2	3	8
CC(=O)Nc1ccc(S(=O)(=O)NCc2ccc3c(c2)cc(C)n3C)cc1	13	81	62*	-31	13	40
COCCNC(=O)CN(c1cc(Cl)ccc1OC)S(C)(=O)=O	34	/	-14	/	/	/
O=C(Nc1ccc(Cl)cn1)c1ccc2ccccc2n1	5	99	-9	7	3	-10
CCOC(=O)N1CCc2c(sc3c2C(=O)NC(c2ccc(-c4ccc(Cl)cc4)o2)N3)C1 (stereo not given)	/	16	/	-7	79*	56*[fluorescence artefact?]
N#Cc1ccc(OC(=O)c2ccc(N=C(N)N)cc2)cc1	/	/	/	-2	/	/
COc1ccc(-c2ccc(-c3noc(-c4ccc(OC)c(OC)c4)n3)c(OC)n2)cc1	/	87	/	14	80*	44
COC(=O)c1ccc(OC(=O)c2ccc(OCc3c(C)noc3C)c(OC)c2)cc1	/	280*[fluorescence artefact?]	/	-5	51*[fluorescence artefact?]	49
C=CCn1c(-c2ccc(S(=O)(=O)N3CCOCC3)cc2)csc1=Nc1ccccc1	18	215*	-19	-3	-7	-25
CCCc1nc(S(=O)(=O)Cc2ccc(Cl)cc2Cl)n[nH]1	-3	121	-13	6	-3	-3
CC(=O)c1cccc(NC(=O)C2CCCCC2)c1	-14	263*	-5	2	-22	-34
COc1ccc(C)cc1-n1nnnc1SCC(=O)c1ccc2c(c1)OCCO2	-20	233*	-10	1	10	25
COCCCNC(=O)c1c(NC(=O)c2cccs2)sc2c1CCCC2	17	331*[fluorescence artefact?]	-8	2	5	12
Cc1cc(SCC(=O)NC(=O)NCc2ccco2)nc2c(C)cccc12	/	60	/	9	65*	50
CCOC(=O)Cc1nn(C)c(=O)c2ccccc12	11	97	-4	-5	2	63*
CCOC(=O)c1cnn(-c2ccccc2)c1N	4	114	-9	-1	-3	-4
Cc1cccc(Cn2cnc3ccccc32)c1	-1	92	-10	-17	20	10
COc1ccc(C2c3c(oc4ccccc4c3=O)C(=O)N2c2ccccn2)cc1 (stereo not given)	3	218*	38	-19	6	6
COc1ccc(C2C(C(=O)N3CCOCC3)CCC(=O)N2c2cc(OC)c(OC)c(OC)c2)cc1 (stereo not given)	10	101	-9	-3	4	-9
CCOC(=O)C1=C(O)/C(=C/c2cc(OC)c(OC)c(OC)c2)SC1=Nc1ccc(OC)cc1	9	/	-14	/	/	/
Cc1cc(C)cc(C(=N)c2ccccc2Cc2cccc3ccccc23)c1	/	/	/	6	/	/
CCCNC(=O)CS(=O)Cc1nc(-c2ccc(OC)cc2)oc1C (stereo not given)	-24	90	67*	-13	5	11
Cc1ccc(CNC(=O)C2CCCN(c3nc4ccccc4o3)C2)cc1 (stereo not given)	/	114	/	-13	-12	49
